Results reported in PubChem BioAssay (NCI).
Values joined by “and” are separate entries in the source; they are usually repeats but may differ in a detail not shown here. Equal entries are not always repeated. Compounds without any hit were thinned out: in the full panel of roughly 83,000, 20% have a hit.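 Single-dose data. Exposure time 48 hours. Values below 10 considered active.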 A number with no mark means an inactive call. Active and inactive are the calls of the source.

test system: MDA-MB-468 breast; assay: NCI-60 one-dose screen, 48 h (100 = growth as untreated, 0 = no growth, -100 = all killed); settings: 10 µM unless noted

SMILES | growth
C=CCOc1cccc(/C=C2\SC(=Nc3ccc(O)cc3)NC2=O)c1 | -7.52% (active)
CC1(C)CN(c2cnc(C(=O)Nc3cc(F)cc4cccnc34)cn2)CCN1 | 17.8%
COc1ccc(-c2nc3sccn3c2-c2ccnc(S(C)(=O)=O)n2)cc1 | -25.9% (active)
Cc1ccc(NC(=O)c2sc3nc(C)c(C(=O)c4ccccc4)cc3c2N)cc1 | 79%
N#CC(C#N)=C1NC(c2ccccc2)=C(c2ccccc2)C(c2ccccc2Cl)=C1C#N | 129%
CS(=O)(=O)Nc1cc(-c2ccc3ncnc(Nc4ccc5[nH]ncc5c4)c3c2)cnc1Cl | 16.6%
CC[C@]1(O)C[C@@H]2CN(CCc3c([nH]c4ccccc34)[C@@](C(=O)OC)(c3cc4c(cc3OC)N(C)[C@H]3[C@@](O)(C(=O)OC)[C@H](OC(C)=O)[C@]5(CC)C=CCN6CC[C@]43[C@@H]65)C2)C1 | 19.8%
NS(=O)(=O)c1ccc(-n2cc(-c3cccc(NC(=O)c4ccc(N5CCOCC5)c(C(F)(F)F)c4)c3)nn2)cc1 | 36.7%
CNC(=O)c1cc(Oc2cccc3nc(NC(=O)Nc4cc(C(F)(F)F)ccc4Cl)ccc23)ccn1 | 111%
CC1CCN(S(=O)(=O)c2ccc(S(=O)(=O)N3CCCC(c4nc5c(nnn5Cc5cccc(Cl)c5)c(=O)[nH]4)C3)cc2)CC1 (stereo not drawn) | 27.7%
COC1=CC2C=C(C3N(c4ccccc4)NC(=O)[C@@H]4CCCN34)C(=O)NC2C=C1 (stereo partly drawn) | 114%
Cc1nc(-c2ccccc2)cc2c(O)c(C(=O)N/N=C/Cc3ccccc3)[nH]c(=O)c12 | 111%
CC1(CO)CCCC1NCCNC1CCCC1(C)CO (stereo not drawn) | 104% and 95.5%
CCN1CCN(C(=O)[C@]23CCC(C)(C)C[C@H]2C2=CC[C@@H]4[C@@]5(C)CC/C(=N/O)C(C)(C)[C@@H]5CC[C@@]4(C)[C@]2(C)CC3)CC1 | 47%
Nc1c(C(=O)c2ccccc2)sc2nc(-c3cccs3)ccc12 | 3.08% (active)
Nc1nc(C(=O)N/N=C/c2ccc(F)cc2)nn1-c1ccc(S(N)(=O)=O)cc1 | 102%
Oc1ccc(/C=N/NC(=S)Nc2ccccc2)nc1 | -37.7% (active)

SMILES | growth
CC1Cc2c(ncn3c(-c4ccc(F)cc4)nnc23)N(C)c2ccccc21 (stereo not drawn) | 66%
CC1(C)CC(=O)c2cc3c(N)c(C(=O)Nc4ccc(Cl)cc4)sc3nc2C1 | 110%
CC(=O)N1N=C(c2cc3ccccc3oc2=O)CC1c1cn(-c2ccccc2)nc1-c1ccc(C)cc1 (stereo not drawn) | 94.6%
C=C1C(=O)O[C@@H]2C[C@@H](C)/C=C\C(=O)[C@](C)(OC(C)=O)C[C@H](OC(=O)/C(C)=C\C)[C@@H]12 | -59.1% (active)
COc1cc2cc(Oc3ccc(NC(=O)Nc4ccc(Cl)c(Cl)c4)cc3)c(C)nc2cc1OCCN1CCOCC1 | 33.9%
Brc1ccc(Oc2ccc(Nc3ncnc4onc(-c5ccccc5)c34)cc2)cc1 | 103%
CCC(CC)N1C(=O)/C(=c2\sc3n(c2=O)NC2C(N=3)N(CC)C(=O)N2CC)c2ccccc21 (stereo not drawn) | 79.9%
C=C(C)[C@@H]1CC[C@]2(C(=O)N3CCNCC3)CC[C@]3(C)[C@H](CC[C@@H]4[C@@]5(C)C/C(=C/c6ccncc6)C(=O)C(C)(C)[C@@H]5CC[C@]43C)[C@@H]12 | 95%
OC1CSSC1Cn1cnc2c(Nc3ccc(OCc4cccc(F)c4)c(Cl)c3)ncnc21 (stereo not drawn) | -53.2% (active)
O=C(c1ccc(Cl)cc1)N1CCN(c2ccnc3cc(Cl)ccc23)CC1 | 72.7%
N#Cc1cnc2cc(OC[C@H](O)CO)c(NC(=O)CC3CSSC3)cc2c1Nc1ccc(OCc2cccc(F)c2)c(Cl)c1 | -78.3% (active)
CC(=O)NCCSC(=O)C(=O)SCCNC(C)=O | 103%
C/C(=N\O)c1ccccn1 | 97.6%
COc1ccc(C(=O)/C=C/c2c(Cl)nc3c(c(C)nn3-c3ccccc3)c2-c2ccc(Br)cc2)cc1 | 103%
C=C(C[n+]1ccccc1)[C@@H]1CC[C@]2(C(=O)OC)CC[C@]3(C)[C@H](CC[C@@H]4[C@@]5(C)CCC(=O)C(C)(C)[C@@H]5CC[C@]43C)[C@@H]12 | 7.22% (active)
CC(=O)c1ccc(Nc2nc(SCC(C)C)nc(-c3ccccc3)c2C#N)cc1 | 73.7%
